The structures appear in SMILES notation. In all, about 96,000 compounds went through this assay and about 20,000 (21%) were called active. These entries were drawn from the full list. A number with no mark means an inactive call.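 How the source made its calls: active means CYP2C19 inhibition above a set limit at 5 µM in the primary screen (cut at about 50% in these data); inactive means the rest.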

The target of the experiment is Cytochrome P450 2C19 (Homo sapiens) (UniProt P33261). Kind of experiment: blockers of cytochrome P450 2C19 activity – biochemical, luminescence, ADME assay, primary screen (AID 778).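 Further: plate controls were negative control wells for no effect and 2.5 mM tranylcypromine positive control for full effect.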 As to conditions: CYP2C19 Supersomes, luciferin-H EGE luminescence, 30 min; at 5 µM; active compounds read high.
Chain of Cytochrome P450 2C19 (Homo sapiens) (P33261 whole entry, looked up): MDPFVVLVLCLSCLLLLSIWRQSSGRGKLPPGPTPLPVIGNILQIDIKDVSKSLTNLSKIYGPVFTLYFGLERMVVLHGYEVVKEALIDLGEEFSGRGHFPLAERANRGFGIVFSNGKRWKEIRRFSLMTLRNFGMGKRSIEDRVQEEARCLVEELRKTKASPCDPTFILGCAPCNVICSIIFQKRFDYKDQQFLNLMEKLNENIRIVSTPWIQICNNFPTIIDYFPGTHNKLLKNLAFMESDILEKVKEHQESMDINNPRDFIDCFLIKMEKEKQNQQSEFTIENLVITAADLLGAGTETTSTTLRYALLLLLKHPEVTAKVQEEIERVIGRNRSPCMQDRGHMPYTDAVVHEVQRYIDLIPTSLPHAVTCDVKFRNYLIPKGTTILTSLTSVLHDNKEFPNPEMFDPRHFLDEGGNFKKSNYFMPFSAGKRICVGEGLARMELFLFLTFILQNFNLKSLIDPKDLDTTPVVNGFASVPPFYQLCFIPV
As for `Cc1nnsc1S(=O)(=O)Cc1ccccc1Cl`, the inhibition was 56.2% (active). On to `CCc1nnc(NC(=O)CCC(=O)O)s1`, for which the inhibition is -16.3%. The figure for `CC(=O)Oc1cccc(N2C(=O)CC(Nc3ccc(N4CCOCC4)cc3)C2=O)c1` (stereo unspecified) is 18.5%; for `CC(C)c1ccc(C(=O)NCCCc2ccccc2)cc1` it is 14.8%.

As for `O=C(Nc1ccc(Cl)cc1)c1cc2nc(C3CC3)cc(C(F)(F)F)n2n1`, the inhibition is -6.4%. For `Cc1cc(C(F)F)n2nc(C(=O)Nc3ccc(S(=O)(=O)NC45CC6CC(CC(C6)C4)C5)cc3)nc2n1`, the inhibition is 21.2%. As to `COc1ccc(-c2noc(CN(C)S(=O)(=O)c3ccc(C)cc3)n2)cc1`, the inhibition is 40.2%. Consider `CCn1c(SCC(=O)Nc2nccs2)nnc1-c1ccncc1`, for which the inhibition is 66.7% (active). For `O=C(c1ccc(=O)[nH]c1)N(Cc1ccco1)C1(C(=O)NC2CCCCC2)CCCCC1` the value was -4.2%.

Turning to `CCOC(=O)c1c(NC(=S)NC(=O)c2ccco2)sc2c1CCCC2`, the inhibition was -3.4%.

Turning to `Clc1ccccc1-c1cc(COc2ccc3ccccc3c2)no1`, the inhibition was 3.1%. Turning to `Cn1nnnc1SCc1cc(=O)[nH]c2ccccc12`, the inhibition was 2.9%. The figure for `c1ccc(Nc2n[nH]nc2-c2ccccc2)cc1` is 84.7% (active); for `COc1ccc(OC)c(NC(=O)c2cnn(-c3ccccc3Cl)c2NC(=O)c2ccco2)c1` it is -0.9%; for `Cc1ccc(-c2csc(-c3c[nH]c4ccccc34)n2)cc1` it is -2.4%.

As to `S=c1[nH]nc(CSCc2ccc(Cl)cc2Cl)n1-c1ccccc1`, the inhibition was 64.8% (active).

Consider `COc1ccc(-c2nn3c(-c4ccccc4)nnc3s2)cc1OC`, for which the inhibition was 0.9%.

For `CCCNC(=O)c1ccccc1NC(=O)CSCc1ccc(OC)cc1`, the inhibition was 45.7%. The figure for `O=C(O)C1CCCN1S(=O)(=O)c1ccc2c(c1)CCC2` (stereo unspecified) is -10.4%. For the compound `O=C1c2ccccc2C(=O)N1CCC(c1ccccc1)c1ccco1` (stereo unspecified), the inhibition was 22.9%. For `Cc1ccc2nc(NC(=O)C3CCN(S(=O)(=O)c4ccc5c(c4)oc(=O)n5C)CC3)sc2c1` the value was 6.1%. The figure for `Cc1cccc(Cn2c(SCCO)nc3c2c(=O)n(C)c(=O)n3C)c1` is 51.7% (active).

As to `CC(=O)N1CSCC1C(=O)O` (stereo unspecified), the inhibition is 2.2%.

For the compound `c1ccc2[nH]c(NCCN3CCOCC3)nc2c1`, the inhibition was 7.5%. The figure for `CN(C)S(=O)(=O)c1ccc(N2CCCC2)c(C(=O)NCc2ccccc2)c1` is 62.4% (active). The figure for `CCn1c(SCC(=O)Nc2ccc(OC)c(OC)c2)nnc1-c1c[nH]c2ccccc12` is 42.9%. Take `CCCOc1ccc(C2c3c(oc4cc(C)c(C)cc4c3=O)C(=O)N2CCCN2CCOCC2)cc1` (stereo unspecified): the inhibition was 69.9% (active). The figure for `Cc1cc(NC(=O)Nc2ccccc2)n(-c2ccccc2)n1` is 29.8%. The figure for `CS(=O)(=O)c1ccc2nc(NC(=O)C3C4C=CC(C4)C3C(=O)O)sc2c1` (stereo unspecified) is 0.7%; for `CC(=O)c1cc2c(cc1N)OCO2` it is 5.3%; for `COc1ccc(N2CCN(C(c3cc4ccc(C)cc4[nH]c3=O)c3nnnn3C3CCCC3)CC2)cc1` (stereo unspecified) it is 54.4% (active).

Take `CC12CCC(C(=O)N3CCN(c4ncccn4)CC3)(c3nc4ccccc4nc31)C2(C)C` (stereo unspecified): the inhibition was 31.7%.

Turning to `COc1ccc(-c2cc(C(F)(F)F)n3nc(C(=O)N4CCOCC4)c(Cl)c3n2)cc1`, the inhibition is -7.1%. On to `CCN(CC)CCN1C(=O)C(=O)/C(=C(/O)c2ccccc2)C1c1ccccc1F` (stereo unspecified), for which the inhibition is -0.3%. The figure for `COc1ccc(Cc2nnc(SC)[nH]c2=O)cc1` is -4.5%; for `Cc1cc2nnc(SCC(=O)N3CCN(c4ccccc4)CC3)n2c(N)n1` it is -9.1%.

For the compound `CC(C)(C)c1ccc(OC2=CS(=O)(=O)c3ccccc32)cc1`, the inhibition was 65.2% (active). For `NC(=O)c1ccsc1NC(=O)c1ccco1` the value was 38.9%; for `CN1C(=O)c2ccc(NC(=O)C3CCCCC3)cc2C1=O`, -0.4%; for `CCn1c(SCC(=O)Nc2nc(C)cs2)nnc1C(C)NC(=O)c1ccccc1` (stereo unspecified), 8.1%.

As to `O=C(NC(C(=O)NCCN1CCOCC1)C12CC3CC(CC(C3)C1)C2)C1CCCCC1` (stereo unspecified), the inhibition was -0.8%.

For `CCCCCC(=O)Nc1ccc2oc(-c3ccncc3)nc2c1`, the inhibition is 77.7% (active). As for `CCOC(=O)c1c(C)nc(-c2ccccc2)nc1NC(=O)C(C)C`, the inhibition is 37.3%. The figure for `CC(C)C(=O)OCC(=O)Nc1ccc2c(c1)CCC2` is 16.8%. As for `Cc1cc(O)cc(O)c1C(=O)Cc1cnn(-c2ccccc2)c1`, the inhibition is 56.7% (active).

As to `CCOC(=O)c1c(N)c(C#N)nn1-c1ccccc1C(=O)OC`, the inhibition was 25.3%.

Take `Oc1c(C=Nc2cccc3nsnc23)ccc2ccccc12`: the inhibition was 45.4%.

With `CCCn1nnnc1NC(=O)COc1ccc(Cl)cc1C`, the inhibition was 70.2% (active). Turning to `Cc1ccc(-c2c3c(=O)n(C)c(=O)n(C)c3cn2-c2ccccc2O)cc1`, the inhibition was 19%. The figure for `CCOC(=O)c1cccc(NC(=O)CN(c2ccc(C)cc2)S(=O)(=O)c2c(C)noc2C)c1` is 17.3%; for `Cn1nc([N+](=O)[O-])nc1Sc1ccc(C(C)(C)C)cc1` it is 97.1% (active).

`Cc1nnc(SCC(=O)Nc2ncc3c(n2)CC(C)(C)CC3=O)s1`: the inhibition was 1.5%.

With `C=C(Br)CN1CCN(CC(=C)Br)CC1`, the inhibition was 9.1%. Regarding `CCOc1ccccc1NC(=O)c1cc(S(=O)(=O)N2CCC3(CC2)OCCO3)ccc1F`, the inhibition is 9.8%. For `COc1ccc(N(CC(=O)N/N=C/c2cccc3c2OCCO3)S(=O)(=O)c2ccc(NC(C)=O)cc2)cc1`, the inhibition is 33.4%. The figure for `Cc1cccc(-n2c(N)cc(=O)nc2SC(C)C(=O)NC2CCCCC2)c1` (stereo unspecified) is 12.9%; for `Cc1cccc(Cn2c(N3CCN(c4ccccc4)CC3)nc3c2c(=O)n(C)c(=O)n3C)c1` it is 72.8% (active). In the case of `Cc1cccc(-n2ncc3c(N4CCc5ccccc54)ncnc32)c1`, the inhibition was 6.2%. For `O=C(O)CCCCc1nc2ccccc2s1` the value was -6.9%; for `C/C(=C\C(=O)c1cccnc1)Nc1ccc(C)c(C)c1`, 37.2%. The figure for `Cn1c(Cc2csc(N)n2)nnc1SC/C=C/c1ccccc1` is 61.6% (active); for `CCc1ccc(Nc2ncc3c(n2)CC(c2ccco2)CC3=O)cc1` (stereo unspecified) it is 1%; for `CN1C(=O)CC(N2CCN(c3ccccn3)CC2)C1=O` (stereo unspecified) it is 17.8%.

With `CC(=O)N1CCN(C(=O)Nc2cccc(C(F)(F)F)c2)CC1`, the inhibition is 8.1%. As to `CCOc1cccc(/C(O)=C2/C(=O)C(=O)N(CCOC)C2c2ccncc2)c1` (stereo unspecified), the inhibition is -18.2%.

For `O=C(COc1ccccc1)NCc1ccc2c(c1)OCO2`, the inhibition was 69.2% (active).

Source of the values: PubChem BioAssay AID778 (Sanford-Burnham Center for Chemical Genomics, 2007).
